Substitutions are numbered along the chain they refer to; changes in the protein carry UniProt numbers. Whole data set: some 16,000 sequences, median “ka relative to ugcaugu” near 0.0091, cut for the highest 2% near 0.032. The sample as a whole holds a higher share of the highest values than the screen did.
B1: UCAGCGA (DNA:RNA)
RNA: GGGAGACCGGAAUUCAGAUUGUCCUCAGCGAUUAAAUCCCGUCGUAGCCACCA
DNA 1: CAATCTGAATTCCGGTCTCCC
DNA 2: TGGTGGCTACGACGGGATT
B2: ACCACAA (DNA:RNA)
RNA: B1 RNA with U25A, A27C, G28A, G30A
DNA 1: CAATCTGAATTCCGGTCTCCC
DNA 2: TGGTGGCTACGACGGGATT
B3: GUCGAGG (DNA:RNA)
RNA: B1 RNA with U25G, C26U, A27C, C29A, A31G
DNA 1: CAATCTGAATTCCGGTCTCCC
DNA 2: TGGTGGCTACGACGGGATT
B4: GACCCGU (DNA:RNA)
RNA: B1 RNA with U25G, C26A, A27C, G28C, A31U
DNA 1: CAATCTGAATTCCGGTCTCCC
DNA 2: TGGTGGCTACGACGGGATT
B5: AGAUGGC (DNA:RNA)
RNA: B1 RNA with U25A, C26G, G28U, C29G, A31C
DNA 1: CAATCTGAATTCCGGTCTCCC
DNA 2: TGGTGGCTACGACGGGATT
B6: CGCUGGA (DNA:RNA)
RNA: B1 RNA with U25C, C26G, A27C, G28U, C29G
DNA 1: CAATCTGAATTCCGGTCTCCC
DNA 2: TGGTGGCTACGACGGGATT
B7: GCUAUGG (DNA:RNA)
RNA: B1 RNA with U25G, A27U, G28A, C29U, A31G
DNA 1: CAATCTGAATTCCGGTCTCCC
DNA 2: TGGTGGCTACGACGGGATT
B8: CACCGAC (DNA:RNA)
RNA: GGGAGACCGGAAUUCAGAUUGUCCCACCGACUUAAAUCCCGUCGUAGCCACCA
DNA 1: CAATCTGAATTCCGGTCTCCC
DNA 2: TGGTGGCTACGACGGGATT
B9: GGAAGCG (DNA:RNA)
RNA: B8 RNA with C25G, A26G, C27A, C28A, A30C, C31G
DNA 1: CAATCTGAATTCCGGTCTCCC
DNA 2: TGGTGGCTACGACGGGATT

Biological target: T1, RBFOX1 RRM (Homo sapiens, UniProt Q9NWB1 109-208)
T1 sequence: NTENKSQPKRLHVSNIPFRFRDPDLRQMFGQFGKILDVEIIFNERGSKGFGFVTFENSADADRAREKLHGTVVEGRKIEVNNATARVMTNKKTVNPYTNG
Assay: EMSA; HiTS-Eq, 1 nM pool, 10 min; buffer printed only for the single-RNA assays: 10 mM Tris pH 7.5, 150 mM NaCl, 3.4 mM EDTA, 0.001% NP-40, 30 C
Conditions: tags: His6 N-terminal (pET28a); label: 5' 32P
In short: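 Relative association constants, normalised to the cognate motif, were derived by comparing read counts of each RNA species with those of the control reaction. The RNA sequenced was the free fraction, separated by 8% native PAGE after a 10 min equilibration in 50 µL of 1 nM 5′-radiolabelled RNA (7 randomized nucleotides) with increasing concentrations of purified wild-type or mutant RbFox RRM.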

First: B1
Second: B2
The binding signal of the first is higher: 0.00561 KA relative to UGCAUGU for the first, 0.00102 KA relative to UGCAUGU for the second.

First: B3
Second: B4
The binding signal of the first is higher: 0.0114 KA relative to UGCAUGU for the first, 0.00715 KA relative to UGCAUGU for the second.

First: B5
Second: B6
The binding signal of the first is higher: 0.0111 KA relative to UGCAUGU for the first, 0.00997 KA relative to UGCAUGU for the second.

First: B7
Second: B8
The binding signal of the first is higher: 0.0134 KA relative to UGCAUGU for the first, 0.00223 KA relative to UGCAUGU for the second.

With B9 the binding signal was 0.0177 KA relative to UGCAUGU.

— PMC9911399, “Two distinct binding modes provide the RNA-binding protein RbFox with extraordinary sequence specificity”
